Data on 14 molecules can be found in PubChem BioAssay (NCATS).

Common to all, as to assay: Primary qHTS to identify gynecologic anti-cancer compounds using libraries of approved drugs and bioactive compounds (AID 1345084); note: nearly all actives have a fitted effect of over 55% in size
One assay has as its system C33A. The settings on record: Gynecologic cancer cell panel viability, ATPlite luminescence, 48 h; series mostly up to 57.5 µM. Summed up: (§1)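 Cell viability after 48 h drug treatment, ATPlite luminescence readout; five doses.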
In general terms: Cellular ATP, detected with luciferase, serves as a proxy for viable cell number.

The subject of a further assay is CAOV3. Particulars: Gynecologic cancer cell panel viability, ATPlite luminescence, 48 h; series mostly up to 57.5 µM. Summed up: as §1
Another assay concerns CASKI. The settings on record: Gynecologic cancer cell panel viability, ATPlite luminescence, 48 h; series mostly up to 57.5 µM. Summed up:
as §1

A further assay relates to Es-2. The settings on record: Gynecologic cancer cell panel viability, ATPlite luminescence, 48 h; series mostly up to 57.5 µM. The method, boiled down: as §1
A further assay has as its system HeLa. The settings on record: Gynecologic cancer cell panel viability, ATPlite luminescence, 48 h; series mostly up to 57.5 µM. The method, boiled down: as §1
A further assay deals with Hek293T. The settings on record: Gynecologic cancer cell panel viability, ATPlite luminescence, 48 h, control line for the selectivity index; series mostly up to 57.5 µM. Summed up: as §1
For the next assay, the system named is JEG-3. Particulars: Gynecologic cancer cell panel viability, ATPlite luminescence, 48 h; series mostly up to 57.5 µM. The method, boiled down: as §1
Another assay deals with OV90. The settings on record: Gynecologic cancer cell panel viability, ATPlite luminescence, 48 h; series mostly up to 57.5 µM. Summed up: as §1
The subject of a further assay is PA-1. The settings on record: Gynecologic cancer cell panel viability, ATPlite luminescence, 48 h; series mostly up to 57.5 µM. Summed up: as §1
For the next assay, the system named is SKOV3. The settings on record: Gynecologic cancer cell panel viability, ATPlite luminescence, 48 h; series mostly up to 57.5 µM. Summed up: as §1
A further assay has as its system Tov-21-G. Particulars: Gynecologic cancer cell panel viability, ATPlite luminescence, 48 h; series mostly up to 57.5 µM. Summed up:
as §1

The next assay concerns Tov112D. The settings on record: Gynecologic cancer cell panel viability, ATPlite luminescence, 48 h; series mostly up to 57.5 µM. The method, boiled down:
as §1

Records with an inconclusive call do not appear. Unmarked numbers belong to inactive results. The source made the active and inactive calls. Calls come from the whole dose curve; as a rule, active = well fitted cell-killing curve with a large enough effect; inconclusive = small, poorly fitted or top-dose-only effect, or effect the other way; inactive = flat fitted curve, though single readings scatter.
% is set by controls: 0 for no effect and ±100 for the full control effect; potency is the fitted concentration of half-maximal effect.

With `COc1c2c(c(CO)c3c1C(=O)OC3)OC1(C)CCC3(O)C(C)(C)OC(=O)CCC3(C)C1C2` (stereo not drawn), the Potency entry with C33A, in the assay on CAOV3, in the assay with CASKI, in the assay with Es-2, in the assay on HeLa and with Hek293T was “inactive” each time. Also, the Potency result with JEG-3, in the assay with OV90, in the assay with PA-1, in the assay with SKOV3, with Tov-21-G and with Tov112D was “inactive” throughout.

For the molecule `CC(C)(O[C@@H]1O[C@H](CO)[C@@H](O)[C@H](O)[C@H]1O)C(OC(=O)/C=C\c1ccc(O)cc1)C(=O)OCc1ccc(O[C@@H]2O[C@H](CO)[C@@H](O)[C@H](O)[C@H]2O)cc1` (stereo partly drawn), the Potency entry with C33A, in the assay on CAOV3, in the assay on CASKI, with Es-2, in the assay on HeLa and in the assay on Hek293T was “inactive” throughout. For the same molecule, the Potency result in the assay on JEG-3, in the assay with OV90, with PA-1, in the assay on SKOV3, with Tov-21-G and in the assay with Tov112D was “inactive” in each case.

Take `CN=C(N)NCCCCC/C=C(/C)CC(C)C1OC(=O)C(C)C(O)/C=C/C(C)C(O)CC(O)C(C)C(O)CCC(C)C(O)CC2(O)OC(CC(OC(=O)CC(=O)O)CC(O)CC(O)C(C)C(O)/C(C)=C/CCC1C)CC(O)C2O` (stereo not drawn): the activity change, negative = cytotoxicity in the assay with C33A is 11.4% [at 11.6 µM]; with CAOV3, 12.9% [at 11.6 µM]; in the assay with CASKI, 9.88% [at 11.6 µM]; in the assay with Es-2, 0.226% [at 11.6 µM]; in the assay on HeLa, 3.51% [at 11.6 µM]; in the assay with Hek293T, 10.1% [at 11.6 µM]. Further, the activity change, negative = cytotoxicity was 16% [at 11.6 µM] with JEG-3; 7.81% [at 11.6 µM] in the assay on OV90; 16.3% [at 11.6 µM] in the assay on PA-1; 0% [at 11.6 µM] in the assay with SKOV3; 3.06% [at 11.6 µM] in the assay with Tov-21-G; -6.61% [at 11.6 µM] in the assay with Tov112D.

Take `C[C@@H]1O[C@@H](O[C@H]2[C@@H]3C=CO[C@@H](O[C@@H]4O[C@H](CO)[C@@H](O)[C@H](O)[C@H]4O)[C@@H]3[C@@]3(CO)O[C@@H]23)[C@H](OC(=O)/C=C/c2ccc(O)c(O)c2)[C@H](O)[C@H]1O`: the Potency entry with C33A, with CAOV3, in the assay with CASKI, in the assay on Es-2, in the assay on HeLa and with Hek293T was “inactive” throughout. The Potency entry in the assay with JEG-3, with OV90, in the assay with PA-1, with SKOV3, with Tov-21-G and in the assay on Tov112D was “inactive” throughout.

Regarding `CC1(C)C2CC=C(COC3OC(COC4OCC(O)(CO)C4O)C(O)C(O)C3O)C1C2` (stereo not drawn), the Potency entry in the assay with C33A, in the assay with CAOV3, in the assay on CASKI, in the assay with Es-2, in the assay with HeLa and in the assay on Hek293T was “inactive” each time. Besides, the Potency result in the assay with JEG-3, in the assay with OV90, with PA-1, with SKOV3, with Tov-21-G and in the assay on Tov112D was “inactive” in each case.

`COc1cc(O)c([C@@H](CC(=O)N2CC(C)CC(C)C2)c2ccc3c(c2)OCO3)c(OC)c1` (stereo partly drawn): the Potency result in the assay on C33A, in the assay with CAOV3, in the assay with CASKI, with Es-2, in the assay on HeLa and with Hek293T was “inactive” throughout. Besides, the Potency result with JEG-3, in the assay on OV90, with PA-1, in the assay with SKOV3, with Tov-21-G and in the assay on Tov112D was “inactive” in each case.

For the molecule `COc1cc(C)c(C(=O)Oc2cc(C)c(C(=O)Oc3cc(C)c(C(=O)NC(C)C(=O)O)c(O)c3)c(O[C@@H]3O[C@H](CO)[C@@H](O)[C@H](O)[C@H]3OC(C)=O)c2)c(OC)c1` (stereo partly drawn), the Potency entry with C33A, in the assay with CAOV3, with CASKI, in the assay on Es-2, in the assay with HeLa and with Hek293T was “inactive” in each case. Besides, the Potency result in the assay on JEG-3, in the assay with OV90, in the assay on PA-1, in the assay on SKOV3, with Tov-21-G and in the assay on Tov112D was “inactive” each time.

As for `O=C(/C=C/c1ccc(O)cc1)OC1[C@H](O)CC(O)(C(=O)O)C[C@H]1O` (stereo partly drawn), the Potency entry with C33A, in the assay on CAOV3, in the assay with CASKI, in the assay with Es-2, in the assay on HeLa and in the assay on Hek293T was “inactive” in each case. Besides, the Potency result with JEG-3, in the assay on OV90, in the assay on PA-1, in the assay on SKOV3, in the assay on Tov-21-G and in the assay on Tov112D was “inactive” in each case.

For `COc1ccc(CCO[C@@H]2O[C@H](CO[C@@H]3OC[C@H](O)[C@H](O)[C@H]3O)[C@@H](O)[C@H](O)[C@H]2O)cc1`, the Potency entry with C33A, in the assay with CAOV3, with CASKI, in the assay with Es-2, in the assay with HeLa and in the assay with Hek293T was “inactive” in each case. Also, the Potency result in the assay with JEG-3, in the assay with OV90, with PA-1, with SKOV3, in the assay on Tov-21-G and with Tov112D was “inactive” throughout.

Take `CC(=O)O[C@@H]1c2c(C)coc2C(=O)[C@@]23O[C@@H]2CC[C@H](C)[C@@]13C`: the Potency entry in the assay with C33A, with CAOV3, in the assay with CASKI, in the assay with Es-2, with HeLa and in the assay on Hek293T was “inactive” each time. The Potency entry with JEG-3, with OV90, in the assay with PA-1, in the assay on SKOV3, with Tov-21-G and with Tov112D was “inactive” each time.

As for `C=C1C[C@@]23CCC4[C@@](C)(CCC[C@@]4(C)C(=O)OC)C2CC[C@@H]1C3` (stereo partly drawn), the Potency result in the assay with C33A, in the assay with CAOV3, with CASKI, in the assay on Es-2, with HeLa and in the assay with Hek293T was “inactive” each time. Moreover, the Potency result with JEG-3, in the assay on OV90, in the assay with PA-1, in the assay on SKOV3, with Tov-21-G and with Tov112D was “inactive” each time.

On to `COc1c2c(c(C)c3c1C(=O)OC3)O[C@@]1(C)CC(O)C(C(C)(C)O)[C@](C)(CCC(=O)O)[C@H]1C2` (stereo partly drawn), for which the Potency result with C33A, with CAOV3, in the assay on CASKI, in the assay with Es-2, in the assay with HeLa and in the assay on Hek293T was “inactive” throughout. Besides, the Potency result with JEG-3, in the assay with OV90, with PA-1, with SKOV3 and in the assay with Tov112D was “inactive” throughout. The Potency with Tov-21-G is 6.31 µM (active).

On to `COC(=O)C[C@H]1C(C)(C)[C@H](OC(=O)C(C)C)[C@@]2(O)C(=O)[C@]1(C)C1CC[C@]3(C)C(CC(=O)O[C@H]3c3ccoc3)[C@]13O[C@@H]32` (stereo partly drawn), for which the Potency entry in the assay with C33A, with CAOV3, in the assay on CASKI, in the assay with Es-2, with HeLa and with Hek293T was “inactive” each time. The Potency entry in the assay on JEG-3, in the assay with OV90, in the assay with PA-1, in the assay on SKOV3, in the assay on Tov-21-G and in the assay on Tov112D was “inactive” throughout.

In the case of `C=CC(C)(C)C12C=C(OC)C(=O)N3C(C(C)C)C(=O)NC31N(OC)c1ccccc12` (stereo not drawn), the Potency result with C33A, in the assay on CAOV3, in the assay with CASKI, in the assay on Es-2, in the assay with HeLa and in the assay with Hek293T was “inactive” throughout. Further, the Potency result in the assay with JEG-3, in the assay on OV90, in the assay with PA-1, in the assay on SKOV3, in the assay with Tov-21-G and with Tov112D was “inactive” each time.
